Assay outcomes deposited in PubChem BioAssay by several laboratories.
This is a sample that favours compounds with a hit; in the whole collection about 2.2% have one here.
aSyn UTR inh – MLPCN primary screen, SNCA 5' untranslated region; inhibition, % (tested at 7.5 µM); 300,000 compounds, 0.82% hits; alpha-synuclein 5'UTR reporter, inhibitor activity; in the data active = inhibition above about 60%;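 note: H4 neuroglioblastoma cells stably carrying SNCA 5'UTR luciferase fusion; 0% = DMSO wells and 100% = positive control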
BaF3 parental – parental Ba/F3 cell viability inhibition, counter-screen for JAK2V617F inhibitor project, murine pro-B, CellTiter-Glo luminescence; CellTiter-Glo ATP luminescence; inhibition, % at 5.6 µM; 220,000 compounds, 1.1% hits;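 active = inhibition above a per-campaign cutoff, the mean inhibition of all tested compounds plus 3 SD, cut at about 27% in these data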;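 note: 0% = DMSO wells and 100% = JAK Inhibitor I control wells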
IEC-6 cytotox – cytotoxicity in IEC-6 intestinal epithelial cells, primary screen, cytotoxicity control for KLF5 inhibitor project, cell-based, luminescence; 290,000 compounds, 0.78% hits; IEC-6 cytotoxicity, luminescence viability; inhibition, % at 5 µM; AID 1825, 2009; in the data active = inhibition above about 22%;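 note: 0% = plate median of test compound wells and 100% = cytotoxic reference compound wells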
KLF5 inh – KLF5 expression inhibitors, primary screen, DLD-1 cells, luminescence; DLD-1 KLF5 promoter-luciferase reporter; 290,000 compounds, 0.23% hits; inhibition, % at 5 µM; AID 1700, 2009;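 active = inhibition above a per-plate limit of that plate's mean compound inhibition plus 3 SD, cut at about 60% in these data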;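 note: 0% = DMSO wells and 100% = LY294002 at 200 µM; higher means less KLF5 promoter-driven luciferase light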
APP transl inh – inhibitors of APP translation via 5'UTR reporter, primary screen, APP 5'UTR luciferase, SH-SY5Y cells; 190,000 compounds, 0.82% hits; SH-SY5Y APP 5'UTR-luciferase reporter, luminescence; inhibition, % at 2 µM; AID 1285, 2008;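 active = inhibition above a set limit, derived from the sample mean plus 3 SD, cut at about 45% in these data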
Ba/F3 V617F tox – reduced viability of JAK2V617F-dependent Ba/F3 cells, primary screen, JAK2V617F inhibitor project, cell-based, Ba/F3 EpoR-JAK2V617F, luminescence; ATP luminescence; inhibition, % at 5.6 µM; 220,000 compounds, 1.1% hits; AID 1446, 2008;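 active = inhibition above the campaign mean plus 3 SD over all tested compounds, cut at about 24% in these data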;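 note: cytokine-independent growth of Ba/F3 cells driven by EpoR plus mutant JAK2; 0% = DMSO-treated cells and 100% = JAK inhibitor I control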
Active calls of the source: *.

How did CC(=O)Nc1sc(NC(=O)c2ccc([N+](=O)[O-])cc2)nc1-c1cccs1 do in these assays?
aSyn UTR inh: -4; BaF3 parental: 46*; IEC-6 cytotox: 8; KLF5 inh: -5; Ba/F3 V617F tox: 11

How did COc1ccc(CNC(=O)C2CCCN2C(=O)NCc2ccccc2)cc1 (stereo not given) do in these assays?
aSyn UTR inh: -6; IEC-6 cytotox: 5; KLF5 inh: -2

How did O=C(N/N=C\c1cc(Br)ccc1O)c1ccc(S(=O)(=O)N2CCCCC2)cc1 do in these assays?
aSyn UTR inh: 110*; BaF3 parental: 0; IEC-6 cytotox: 0; KLF5 inh: -1; APP transl inh: 69*; Ba/F3 V617F tox: -4

How did Cc1c(C(=O)NCCN2CCOCC2)oc2ccc(Br)cc12 do in these assays?
aSyn UTR inh: -19

How did O=C1C=CC(=O)N1c1ccc(OC(F)F)cc1 do in these assays?
BaF3 parental: 0; IEC-6 cytotox: -2; KLF5 inh: 2; APP transl inh: 56*; Ba/F3 V617F tox: -1

What do the screens show for `COc1ccc(/C=N/NC(=S)Nc2cccc(C(=O)O)c2)cc1`?
aSyn UTR inh: 30; BaF3 parental: 3; IEC-6 cytotox: -3; KLF5 inh: -29; APP transl inh: -29; Ba/F3 V617F tox: -3

What do the screens show for `O=C(C[N+]1(CC#Cc2ccccc2)CCCCC1)c1ccccc1`?
aSyn UTR inh: -23; BaF3 parental: 34*; IEC-6 cytotox: 2; KLF5 inh: -7; APP transl inh: -12; Ba/F3 V617F tox: 25*

How did O=C(CSS(=O)(=O)O)N1CCN(C(=O)c2ccoc2)CC1 do in these assays?
aSyn UTR inh: -23; IEC-6 cytotox: 0; KLF5 inh: -3

Results for CCCCC(=O)NC(c1cccs1)c1cc(Cl)c2cccnc2c1O (stereo not given) ?
aSyn UTR inh: 80*; BaF3 parental: 1; IEC-6 cytotox: 1; KLF5 inh: 12; APP transl inh: 72*; Ba/F3 V617F tox: 0

Results for COc1ccc(CC(=O)Nc2cccc3c2CCCC3)cc1 ?
aSyn UTR inh: 8; IEC-6 cytotox: 4; KLF5 inh: -3

Results for CC[n+]1c(C)cc2c(sc3ccccc32)c1C ?
BaF3 parental: 71*; IEC-6 cytotox: 0; KLF5 inh: -37; APP transl inh: 4; Ba/F3 V617F tox: 88*

Results for Cc1ccc(C(=O)N/C(=C\c2ccco2)C(=O)N2CCCCC2)cc1 ?
aSyn UTR inh: 1; IEC-6 cytotox: -11; KLF5 inh: -2

How did Brc1ccc(-c2cnc3n2CCCC3)cc1 do in these assays?
aSyn UTR inh: -15; BaF3 parental: -1; IEC-6 cytotox: 3; KLF5 inh: 4; APP transl inh: -7; Ba/F3 V617F tox: -4

How did Cc1[nH]n(-c2nc(-c3ccc(Cl)cc3)cs2)c(=O)c1N=Nc1ccc(O)cc1 do in these assays?
aSyn UTR inh: -118; BaF3 parental: 6; IEC-6 cytotox: -2; KLF5 inh: 3; APP transl inh: 54*; Ba/F3 V617F tox: 2

What do the screens show for `COc1ccc(CNC(=O)CN2C(=O)COc3ccc(S(=O)(=O)N4CCCCC4)cc32)cc1`?
aSyn UTR inh: -12; IEC-6 cytotox: 1; KLF5 inh: -6

Results for O=C1CC(c2cccc(Br)c2)c2cc3c(cc2N1)CCC3 (stereo not given) ?
aSyn UTR inh: 34; BaF3 parental: 62*; IEC-6 cytotox: 14; KLF5 inh: 25; APP transl inh: 54*; Ba/F3 V617F tox: 46*

Results for CC1Sc2n(c3ccccc3[n+]2C)N=C1c1ccccc1 (stereo not given) ?
aSyn UTR inh: -63; BaF3 parental: 74*; IEC-6 cytotox: 21; KLF5 inh: 5; APP transl inh: 19; Ba/F3 V617F tox: 99*

Results for CN(C)c1ccc(CCc2ccc(N)cc2)cc1 ?
aSyn UTR inh: 84*

How did CC[n+]1c(/C=C/c2c[nH]c3ccccc23)ccc2cc(C)ccc21 do in these assays?
BaF3 parental: 79*; IEC-6 cytotox: 10; KLF5 inh: 17; APP transl inh: -6; Ba/F3 V617F tox: 91*

What do the screens show for `O=C(COC(=O)CCN1C(=O)/C(=C\C=C\c2ccccc2)SC1=S)Nc1cc(F)ccc1F`?
aSyn UTR inh: 64*; BaF3 parental: 1; IEC-6 cytotox: -8; KLF5 inh: -23; APP transl inh: 22; Ba/F3 V617F tox: -1

Results for COc1ccc(CC(=O)Nc2cc(Cl)ccc2O)cc1 ?
aSyn UTR inh: -21; BaF3 parental: 42*; IEC-6 cytotox: 4; KLF5 inh: -22; APP transl inh: -2; Ba/F3 V617F tox: 70*

How did Cc1cc(=O)[nH]c(NN=C2C3CC4CC(C3)CC2C4)n1 do in these assays?
aSyn UTR inh: -4; BaF3 parental: -5; IEC-6 cytotox: 0; KLF5 inh: -46; Ba/F3 V617F tox: -5

Results for O=C(CSc1nnnn1C1CCCCC1)Nc1ccc(F)cc1 ?
aSyn UTR inh: -2; BaF3 parental: 56*; IEC-6 cytotox: -6; KLF5 inh: -29; APP transl inh: 6; Ba/F3 V617F tox: -3

What do the screens show for `CN1/C(=C\C(=O)COC(=O)CNC(=O)c2ccc3ccccc3c2)C(C)(C)c2ccccc21`?
aSyn UTR inh: 21; BaF3 parental: 34*; IEC-6 cytotox: -1; KLF5 inh: -3; APP transl inh: -18; Ba/F3 V617F tox: 22

Results for O=C(C1=C[C@@H](C2CC2)C[C@@H](OCc2ccc(CO)cc2)O1)N1CCN(Cc2ccccc2)CC1 ?
aSyn UTR inh: 4; BaF3 parental: -6; IEC-6 cytotox: -6; KLF5 inh: 0; APP transl inh: 15; Ba/F3 V617F tox: 1

What do the screens show for `Cc1cc(=O)n(-c2ccc(O)cc2)[nH]1`?
aSyn UTR inh: 15; BaF3 parental: 60*; IEC-6 cytotox: 4; KLF5 inh: 13; APP transl inh: 0; Ba/F3 V617F tox: 51*

How did Cc1ccc(NC(=O)c2c(C(F)(F)F)nn(C)c2SCc2cccc(C(F)(F)F)c2)cc1C do in these assays?
aSyn UTR inh: -102; BaF3 parental: 48*; IEC-6 cytotox: 12; KLF5 inh: 8; Ba/F3 V617F tox: 43*

What do the screens show for `COc1ccc(OCc2cccc(C(=O)O)c2)cc1`?
aSyn UTR inh: 128*

Results for COC(=O)c1c(-c2ccc(C)cc2)csc1NC(=O)c1c(-c2ccccc2)noc1C ?
aSyn UTR inh: 68*; BaF3 parental: 5; IEC-6 cytotox: -6; KLF5 inh: -14; APP transl inh: -10; Ba/F3 V617F tox: -1
